Experimental data: the supplement of paper PMC8728848
This is one part of a sample in which the strongest signals are shown more often than they occur.

What was measured:
Test in all cases: glycan array binding signal (z-score within array); higher = stronger binding
Conditions in all cases: glycan notation: IUPAC condensed, linker removed
GalNAc6S(b1-4)GlcNAc = target: GalNAc6S(b1-4)GlcNAc
Procedure, shortened: (§1)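 The binding signal is a Z-score computed within each array and averaged over linkers. Arrays of the same protein sequence at different concentrations or buffers were also averaged together. Data originate from 3228 arrays in the Consortium for Functional Glycomics database, kept only where the protein sequence was available.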

[1] = target: Glc(a1-4)Glc(a1-4)Glc(a1-4)Glc
Procedure, shortened: as §1

[2] = target: Glc(a1-6)Glc(a1-6)Glc(a1-6)Glc
Procedure, shortened: as §1

GlcA(b1-6)Gal = target: GlcA(b1-6)Gal
Procedure, shortened: as §1

[3] = target: GlcNAc(b1-2)[GlcNAc(b1-4)]Man(a1-3)[GlcNAc(b1-4)][GlcNAc(b1-2)[GlcNAc(b1-6)]Man(a1-6)]Man(b1-4)GlcNAc(b1-4)[Fuc(a1-6)]GlcNAc
Procedure, shortened: as §1

[4] = target: GlcNAc(b1-3)Gal(b1-4)GlcNAc(b1-2)Man(a1-3)[GlcNAc(b1-3)Gal(b1-4)GlcNAc(b1-2)Man(a1-6)]Man(b1-4)GlcNAc(b1-4)GlcNAc
Procedure, shortened: as §1

[5] = target: GlcNAc(b1-3)Gal(b1-4)GlcNAc(b1-3)Gal(b1-4)GlcNAc(b1-2)Man(a1-3)[GlcNAc(b1-3)Gal(b1-4)GlcNAc(b1-3)Gal(b1-4)GlcNAc(b1-2)Man(a1-6)]Man(b1-4)GlcNAc(b1-4)GlcNAc
Procedure, shortened: as §1

[6] = target: GlcNAc(b1-3)Gal(b1-4)GlcNAc(b1-3)Gal(b1-4)GlcNAc(b1-2)[GlcNAc(b1-3)Gal(b1-4)GlcNAc(b1-3)Gal(b1-4)GlcNAc(b1-6)]Man(a1-6)[GlcNAc(b1-3)Gal(b1-4)GlcNAc(b1-3)Gal(b1-4)GlcNAc(b1-2)Man(a1-3)]Man(b1-4)GlcNAc(b1-4)[Fuc(a1-6)]GlcNAc
Procedure, shortened: as §1

[7] = target: GlcNAc(b1-3)Gal(b1-4)GlcNAc(b1-3)Gal(b1-4)GlcNAc(b1-3)Gal(b1-4)GlcNAc(b1-2)Man(a1-3)[GlcNAc(b1-3)Gal(b1-4)GlcNAc(b1-3)Gal(b1-4)GlcNAc(b1-3)Gal(b1-4)GlcNAc(b1-2)Man(a1-6)]Man(b1-4)GlcNAc(b1-4)[Fuc(a1-6)]GlcNAc
Procedure, shortened: as §1

[8] = target: GlcNAc(b1-3)Gal(b1-4)GlcNAc(b1-3)Gal(b1-4)GlcNAc(b1-3)Gal(b1-4)GlcNAc(b1-2)[GlcNAc(b1-3)Gal(b1-4)GlcNAc(b1-3)Gal(b1-4)GlcNAc(b1-3)Gal(b1-4)GlcNAc(b1-6)]Man(a1-6)[GlcNAc(b1-3)Gal(b1-4)GlcNAc(b1-3)Gal(b1-4)GlcNAc(b1-3)Gal(b1-4)GlcNAc(b1-2)Man(a1-3)]Man(b1-4)GlcNAc(b1-4)[Fuc(a1-6)]GlcNAc
Procedure, shortened: as §1

[9] = target: Man(a1-2)Man(a1-6)[Man(a1-3)]Man(a1-6)[Man(a1-2)Man(a1-2)Man(a1-3)]Man
Procedure, shortened: as §1

[10] = target: Neu5Ac(a2-3)Gal(b1-3)[Fuc(a1-4)]GlcNAc(b1-3)Gal(b1-4)[Fuc(a1-3)]GlcNAc
Procedure, shortened: as §1

[11] = target: Neu5Ac(a2-3)Gal(b1-3)[Neu5Ac(a2-6)]GalNAc
Procedure, shortened: as §1

[12] = target: Neu5Ac(a2-3)Gal(b1-4)GlcNAc(b1-2)Man(a1-3)[GlcNAc(b1-2)Man(b1-4)GlcNAc(b1-2)Man(a1-6)]Man(b1-4)GlcNAc(b1-4)GlcNAc
Procedure, shortened: as §1

[13] = target: Neu5Ac(a2-3)Gal(b1-4)GlcNAc(b1-3)Gal(b1-4)GlcNAc
Procedure, shortened: as §1

[14] = target: Neu5Ac(a2-3)Gal(b1-4)GlcNAc(b1-3)Gal(b1-4)GlcNAc(b1-3)Gal(b1-4)GlcNAc(b1-2)Man(a1-3)[Neu5Ac(a2-3)Gal(b1-4)GlcNAc(b1-3)Gal(b1-4)GlcNAc(b1-3)Gal(b1-4)GlcNAc(b1-2)Man(a1-6)]GalNAc
Procedure, shortened: as §1

[15] = target: Neu5Ac(a2-3)Gal(b1-4)GlcNAc(b1-6)[Gal(b1-3)]GalNAc
Procedure, shortened: as §1

[16] = target: Neu5Ac(a2-3)Gal(b1-4)[Fuc(a1-3)]GlcNAc(b1-3)GalNAc
Procedure, shortened: as §1

[17] = target: Neu5Ac(a2-3)[GalNAc(b1-4)]Gal(b1-4)GlcNAc
Procedure, shortened: as §1

[18] = target: Neu5Ac(a2-6)Gal(b1-4)GlcNAc(b1-2)Man(a1-3)[GlcNAc(b1-2)Man(b1-4)GlcNAc(b1-2)Man(a1-6)]Man(b1-4)GlcNAc(b1-4)GlcNAc
Procedure, shortened: as §1

[19] = target: Neu5Ac(a2-6)Gal(b1-4)GlcNAc(b1-2)Man(a1-3)[Neu5Ac(a2-6)Gal(b1-4)GlcNAc(b1-2)Man(a1-6)]Man(b1-4)GlcNAc(b1-4)GlcNAc
Procedure, shortened: as §1

[20] = target: Neu5Ac(a2-6)Gal(b1-4)GlcNAc(b1-2)Man(a1-3)[Neu5Ac(a2-6)Gal(b1-4)GlcNAc(b1-2)Man(a1-6)]Man(b1-4)GlcNAc(b1-4)[Fuc(a1-6)]GlcNAc
Procedure, shortened: as §1

[21] = target: Neu5Ac(a2-6)Gal(b1-4)GlcNAc(b1-3)Gal(b1-4)GlcNAc(b1-3)Gal(b1-4)GlcNAc(b1-2)Man(a1-3)[Neu5Ac(a2-6)Gal(b1-4)GlcNAc(b1-3)Gal(b1-4)GlcNAc(b1-3)Gal(b1-4)GlcNAc(b1-2)Man(a1-6)]GalNAc
Procedure, shortened: as §1

[22] = target: Neu5Ac(a2-6)GalNAc(b1-4)GlcNAc6S
Procedure, shortened: as §1

[23] = target: Neu5Ac(a2-8)Neu5Ac(a2-8)Neu5Ac(a2-3)[Gal(b1-3)GalNAc(b1-4)]Gal(b1-4)Glc
Procedure, shortened: as §1

[24] = target: Neu5Ac9Ac(a2-6)Gal(b1-4)GlcNAc
Procedure, shortened: as §1

B1: BabA (Helicobacter pylori), O52269_HELPY (protein)
chain: AEDDGFYMSAGYQIGEAAQMVKNTKGIQELSDNYENLSNLLTRYSTLNTLIKLSADPSAVNAARENLGASAKNLIGDTKNSPAYQAVLLAINAAVGFWNVVGYVTQCGGNANGQKSTSSTTIFNNEPGYRSTSITCSLNGHMPGYYGPMSIENFKKLNEAYQILQTALKNGLPALKENNGTVNVTYSYTCSGEGNDNCSLQTTGVTNQNNGTKTETQTIDGKSVTTTISSKVVDSQ
GalNAc6S(b1-4)GlcNAc
  glycan array binding signal (z-score): -0.764
[1]
  glycan array binding signal (z-score): 0.344
[2]
  glycan array binding signal (z-score): 0.59
GlcA(b1-6)Gal
  glycan array binding signal (z-score): -0.267
[3]
  glycan array binding signal (z-score): -0.373
[4]
  glycan array binding signal (z-score): 0.363
[5]
  glycan array binding signal (z-score): 4.69
[6]
  glycan array binding signal (z-score): 3.66
[7]
  glycan array binding signal (z-score): 2.94
[8]
  glycan array binding signal (z-score): 2.92
[9]
  glycan array binding signal (z-score): -0.83
[10]
  glycan array binding signal (z-score): 0.749
[11]
  glycan array binding signal (z-score): 0.266
[12]
  glycan array binding signal (z-score): -1.52
[13]
  glycan array binding signal (z-score): -0.291
[14]
  glycan array binding signal (z-score): 9.34
[15]
  glycan array binding signal (z-score): 1.93
[16]
  glycan array binding signal (z-score): 0.626
[17]
  glycan array binding signal (z-score): -0.627
[18]
  glycan array binding signal (z-score): -0.829
[19]
  glycan array binding signal (z-score): -0.571
[20]
  glycan array binding signal (z-score): 1.19
[21]
  glycan array binding signal (z-score): 5.39
[22]
  glycan array binding signal (z-score): -0.637
[23]
  glycan array binding signal (z-score): 0.344
[24]
  glycan array binding signal (z-score): -0.224
